Assay results from PubChem BioAssay (NCATS).
Inconclusive results are not listed. Active and inactive are the calls of the source. The call rests on the fitted dose curve; in most records, active means well fitted inhibition curve with a large enough effect; inconclusive means small, poorly fitted or top-dose-only effect; inactive means no such curve, though single readings can be large or run the other way.

The compounds below were run against Thioredoxin reductase 1, cytoplasmic (Rattus norvegicus) (UniProt O89049) (assay: qHTS Assay for Inhibitors of Mammalian Selenoprotein Thioredoxin Reductase 1 (TrxR1) (AID 488773; further: nearly all actives have a fitted effect of over 40% in size)). Settings: purified TrxR1 enzyme activity; Potency: inhibition; series mostly up to 57.1 µM; activity change, negative = inhibition: at the top concentration.
Thioredoxin reductase 1, cytoplasmic (Rattus norvegicus), sequence (O89049 whole entry, looked up): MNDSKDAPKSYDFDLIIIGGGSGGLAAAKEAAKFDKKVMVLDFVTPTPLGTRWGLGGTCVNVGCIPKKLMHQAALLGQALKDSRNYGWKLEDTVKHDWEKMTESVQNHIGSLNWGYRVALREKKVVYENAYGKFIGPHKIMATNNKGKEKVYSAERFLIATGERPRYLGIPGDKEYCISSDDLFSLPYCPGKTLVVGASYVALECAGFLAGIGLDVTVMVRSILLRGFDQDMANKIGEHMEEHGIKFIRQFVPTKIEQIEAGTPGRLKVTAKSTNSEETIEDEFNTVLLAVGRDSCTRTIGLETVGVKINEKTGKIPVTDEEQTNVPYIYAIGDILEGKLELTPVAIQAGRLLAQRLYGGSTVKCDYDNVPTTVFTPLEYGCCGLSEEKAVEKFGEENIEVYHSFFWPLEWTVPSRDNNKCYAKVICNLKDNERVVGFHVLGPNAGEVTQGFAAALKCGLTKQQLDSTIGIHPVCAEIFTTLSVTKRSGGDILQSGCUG
Text: The selenoprotein thioredoxin reductase (TrxR; EC 1.8.1.9) is a FAD containing homodimeric pyridine nucleotide-disulfide oxidoreductase with many cellular roles. Together with NADPH and its prime substrate thioredoxin (Trx), the enzyme forms the core of the Trx system. The mammalian Trx system exerts a wide spectrum of functions including redox regulation, antioxidant defense, regulation of transcription factors as well as support of cell growth and replication. Many of these functions involve the reduction of Trx, which may subsequently reduce a number of different substrates including ribonucleotide reductase, peroxiredoxins or NFkB. Mammalian TrxR itself also has a broad substrate specificity, reducing both protein and non-protein substrates, including low molecular weight compounds such as dehydroascorbate, lipoic acid, ubiquinone, and juglone. In addition, several drugs in clinical use for anticancer treatment are indeed known to target TrxR1.
This BioAssay is a validation of an NADPH fluorescence-based, dual-purpose qHTS rTrxR1 assay designed to find potential inhibitors and substrates of rTrxR1. For this particular BioAssay, actives are potential inhibitors. See related BioAssay for substrate data deposition.
Assay protocol: 2 uL of reagents (buffer in column 4 as negative control and 90 nM rTrxR1 in columns 1-3 and 5-48) were dispensed into Greiner black solid-bottom 1,536-well assay plates, followed by 1 uL of NADPH (400 uM final concentration) to each well. The plates were centrifuged at 1000 rpm for 15 seconds and subsequently incubated for 5 min at room temperature (~22 deg C) to allow for rTrxR1 reduction. Compounds (23 nL) were then transferred via Kalypsys pin tool equipped with 1536-pin array (10 nL slotted pins, V&P Scientific, San Diego, CA). In addition, a duplicate 2-fold serial dilution of the control compounds auranofin, a known gold-based TrxR1 inhibitor, and juglone (5-hydroxy-1,4-naphthoquinone), a natural TrxR1 substrate, were pin-transferred to columns 2 and 3, respectively. After incubation for 15 min at room temperature (~22 deg C), 1 uL of selenite (400 uM final concentration) were dispensed to each well. The plate was immediately transferred to a ViewLux high-throughput CCD imager (PerkinElmer), wherein kinetic measurements of NADPH fluorescence (Ex 340 nm, Em 450 nm) were acquired (8 minute kinetic read, see Table 1). Read 1 was utilized to assess the capacity of a compound to serve as an rTrxR1 substrate, i.e. a decrease in NADPH fluorescence compared to the no-compound background is an indication of a substrate behavior for that particular compound. For inhibitory activity of a compound, delta values, computed as the difference in fluorescence intensity between the first and last reads of an 8-minute time kinetic window, were used. All reagents were diluted in an assay buffer consisting of 50 mM Tris-HCl, pH 7.5, 2 mM EDTA, and 0.01% Tween-20.
Throughout the screen, reagent bottle and all liquid lines were made light-tight to minimize reagent degradation. All screening operations were performed on a fully integrated robotic system (Kalypsys, San Diego, CA) containing one RX-130 and two RX-90 anthropomorphic robotic arms (Staubli, Duncan, SC). Library plates were screened starting from the lowest and proceeding to the highest concentration, and a 'double-pinning' step of the highest concentration was required to access higher concentrations of compounds. Vehicle-only plates, with DMSO being pin-transferred to the columns 5-48, were inserted uniformly at the beginning and the end of each library in order to monitor and record any shifts in the background, which can be affected by reagent dispensers or loss in enzyme activity over time. Screening data were corrected, normalized, and concentration-effect relationships were derived by using publicly-available curve fitting algorithms developed in-house (http://ncgc.nih.gov/pub/openhts).
On the % scale 0 is the no-effect control and ±100 the full control effect; potency means the concentration at half of the fitted maximal effect.

| Compound | activity change, negative = inhibition | Potency |
| --- | --- | --- |
| CCCCOC(=O)NS(=O)(=O)c1sc(CC(C)C)cc1-c1ccc(Cn2c(CC)nc3c(C)cc(C)nc32)cc1 | -10.7% (inactive) | – |
| N=C(N)c1ccc(OCCCCCOc2ccc(C(=N)N)cc2)cc1 (tested in a mixture with another compound) | 3.03% (inactive) | – |
| COc1ccc2c(c1)c(CC(=O)O)c(C)n2C(=O)c1ccccc1 | -9.62% (inactive) | – |
| CC[N+](CC)(CC)CC(=O)Nc1c(C)cccc1C | -4.47% (inactive) | – |
| COc1ccccc1N1CCN(CCCNc2c(C)c(=O)n(C)c(=O)n2C)CC1 | 3.02% (inactive) | – |
| C=CCNc1ncnc2ccc(Br)cc12 | 3.47% (inactive) | – |
| CC(C)NCC(O)COc1ccc(CC(N)=O)cc1 (stereo not given) | -2.4% (inactive) | – |
| C=CC[C@H](N)C(=O)O | -14.5% (inactive) | – |
| CNc1ncnc2c1ncn2[C@H]1C[C@H](OP(=O)(O)O)[C@@H](COP(=O)(O)O)O1 | 3.83% (inactive) | – |
| CCCCCC(O)CCCC(=O)O (stereo not given) | -5.37% (inactive) | – |
| C=C1C[C@@]23CC[C@H]4[C@@](C)(CCC[C@@]4(C)C(=O)OC4OC(CO)C(O)C(O)C4O)[C@@H]2CC[C@]1(OC1OC(CO)C(O)C(O)C1OC1OC(CO)C(O)C(O)C1O)C3 (stereo not given in full) | -3.66% (inactive) | – |
| CCn1c(=O)[nH]c2cc(Cl)c(Cl)cc21 | -4.05% (inactive) | – |
| COc1ccc(NC(=O)c2ccc(-c3ccc(-c4noc(C)n4)cc3C)cc2)cc1N1CCN(C)CC1 | -20.6% (inactive) | – |
| CN(CC[C@@H](Oc1ccc(C(F)(F)F)cc1)c1ccccc1)CC(=O)O | -14% (inactive) | – |
| CCCCCC[C@@H]([C@@H](C)O)n1cnc2c(N)ncnc21 | 3.44% (inactive) | – |
| CSC(N)=NCCC[C@H](N)C(=O)O | 4.8% (inactive) | – |
| CC1CNCCN1S(=O)(=O)c1cccc2cnccc12 (stereo not given) | -1.59% (inactive) | – |
| [Li+] | -16% (inactive) | – |
| O=C(O)Cc1ccc(O)c(O)c1 | – | 7.52 µM (active) |
| NC/C=C\C(=O)O | -5.41% (inactive) | – |

| Compound | activity change, negative = inhibition | Potency |
| --- | --- | --- |
| CCCn1c(=O)c2[nH]c(C3CCCC3)nc2n(CCC)c1=O | -3.4% (inactive) | – |
| O=c1[nH]c2cc(Cl)ccc2c(O)c1-c1ccc(Oc2ccccc2)cc1 | 8.33% (inactive) | – |
| CCN1C(=O)C=CC1=O | 3.9% (inactive) | – |
| O=c1cc(O)cc(/C=C/c2ccc(O)c(O)c2)o1 | -15.7% (inactive) | – |
| Cn1cc(C(F)(F)F)nc1-c1ccc(OCC(O)CNCCOc2ccc(O)c(C(N)=O)c2)cc1 (stereo not given) | -1.25% (inactive) | – |
| COc1cc(C(O)C(=O)O)ccc1O (stereo not given) | -18.6% (inactive) | – |
| CC(/C=C/c1cccc(Oc2ccc(F)cc2)c1)N(O)C(N)=O (stereo not given) | 1.87% (inactive) | – |
| CCOC(=O)C12CC1/C(=N/O)c1ccccc1O2 (stereo not given) | -3.15% (inactive) | – |
| CNc1cc(NS(=O)(=O)c2ccc(N)cc2)nc(NC)n1 | -8.54% (inactive) | – |
| O=C(O)CCC(=O)N1CCCC1C(=O)O (stereo not given) | -0.0987% (inactive) | – |
| O=C(O)c1ccccc1Nc1ccccc1 | -3.56% (inactive) | – |
| CC(C)(CO)Cc1cc(C(C)(C)C)c(O)c(C(C)(C)C)c1 | -4.07% (inactive) | – |
| Nc1ccc(CCNc2ncnc3c2ncn3C2OC(CO)C(O)C2O)cc1 (stereo not given) | -0.388% (inactive) | – |
| c1ccc2nc(C3=NCCN3)ccc2c1 | -3.51% (inactive) | – |
| NC1(C(=O)O)CC1 | 4.43% (inactive) | – |
| CCCc1c(OCCCOc2ccc(OCC(=O)O)cc2)ccc(C(C)=O)c1O | -0.384% (inactive) | – |
| CC(C)Cn1c(=O)n(C)c(=O)c2[nH]cnc21 | 7.17% (inactive) | – |
| CN(C)C(=O)/N=N/C(=O)N(C)C | 9.59% (inactive) | – |
| N[C@@H](Cc1ccc(F)cc1)C(=O)O | -4.9% (inactive) | – |
| O=C(O)/C(=C/c1c(C(=O)O)[nH]c2cc(Cl)cc(Cl)c12)c1ccccc1 | -5.59% (inactive) | – |
